Measurements from PubChem BioAssay AID488890 (Southern Research Specialized Biocontainment Screening …, 2010).
In all, about 320,000 compounds went through this assay and about 1,300 (0.41%) were called active. Another 3% or so got no clear call; they are omitted. No rule for the calls is given here. These entries were drawn from the full list. Potency and affinity values are given separately.

Test: growth inhibition of non-replicating M. tuberculosis (AID 488890);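 also: plate controls were DMSO cells for no effect and high antibiotic wells for full effect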
Conditions: Mycobacterium tuberculosis non-replicating, at 25 µM, stronger effect = higher value

Row | Compound | inhibition [%]
1 | COc1cc(OC)cc(C(=O)OCc2cc3ccccc3[nH]c2=O)c1 | -16
2 | COc1ccc(NC(=O)/C(=C/c2cccs2)NC(=O)c2ccco2)cc1 | -0.67
3 | Nc1cc(N)nc(SCC(=O)Nc2ccc3c(c2)OCO3)n1 | 2.02
4 | CS(=O)(=O)Oc1ccc(/C=N/NC(=O)c2ccncc2)cc1 | 60.2
5 | O=c1cc(-c2ccccc2)nc2nc(SCc3ccccc3)[nH]n12 | 60.3
6 | O=C(CCn1c(=S)oc2ccccc21)Nc1ccccc1Br | -5.39
7 | O=C(O)c1ccc2c(c1)C(=O)N(NC(=O)c1ccccc1)C2=O | -12.7
8 | COC(=O)c1ccc(NC(=O)COc2ccc3c(c2)OCO3)cc1 | 79.3
9 | CCc1ccccc1NC(=O)COc1ccc2c(c1)OCO2 | 65.4
10 | CC1=C(C(=O)Nc2ccccc2C(F)(F)F)C(c2sccc2C)NC(=S)N1 (stereo not drawn) | -0.9
11 | Cn1c(=O)c(-c2ccccc2)c(O)c2ccccc21 | 23.1
12 | COc1ccc(Oc2c(O)c3ccccc3n(C)c2=O)cc1 | 9.82
13 | CCCCCn1c(=O)c(C(=O)Nc2ccccc2)c(O)c2ccccc21 | 16.7
14 | CCCCCn1c(=O)c(-c2nc3ccccc3[nH]2)c(O)c2ccccc21 | 1.53
15 | CCCCCn1c(=O)c(C(=O)Nc2ccccc2Cl)c(O)c2ccccc21 | -6.13
16 | CCCCn1c(=O)c(C(=O)Nc2ccccc2C)c(O)c2ccccc21 | -11.7
17 | CC(C)NC(=O)c1c(O)c2cccc3c2n(c1=O)CCC3 | 11.9
18 | CCCCCCn1c(=O)c(C(=O)Nc2cccc(C)n2)c(O)c2ccccc21 | -13.9
19 | CCCCn1c(=O)c(C(=O)Nc2ccccc2)c(O)c2ccccc21 | -12.7
20 | CNC(=O)c1c(O)c2cccc3c2n(c1=O)CCC3 | 45.4
21 | CC1C/C(=N\NC(=O)c2ccc(NS(=O)(=O)c3ccc(Br)cc3)cc2)CC(C)(C)C1 (stereo not drawn) | -12.6
22 | Cc1nc(CCNC(=O)COc2ccccc2)cs1 | -16
23 | CCCC(=O)n1nc(-c2ccc(Cl)cc2)nc1SC | 64.9

Row | Compound | inhibition [%]
24 | O=C(CSc1nnc(Nc2ccccc2)s1)Nc1ccc(S(=O)(=O)N2CCOCC2)cc1 | 6.81
25 | Cc1cccc(N2CCN(C(=O)c3cc(=O)[nH]c4ccccc34)CC2)c1C | 24.4
26 | CCCC(C)C1c2c(c(C)c(C)oc2=O)Oc2c(C)c(C)oc(=O)c21 (stereo not drawn) | 25.8
27 | O=C1c2ccccc2C(=O)N1OS(=O)(=O)c1ccccc1 | 19
28 | Cc1nn(C)cc1/C=N\NC(=O)c1ccc2c(c1)c(C)c(C)n2Cc1ccccc1 | -7.16
29 | CCOc1ccccc1NC(=O)NCc1ccccc1F | 13.2
30 | COc1ccc(/C=N/NC(=O)c2cccc(NC(=O)c3ccccc3)c2)c(C(=O)O)c1OC | 31.1
31 | Cc1c(CCC(=O)N[C@@H](C)C(=O)O)c(=O)oc2cc3occ(-c4ccccc4)c3cc12 | 0.57
32 | NS(=O)(=O)c1cc(C(=O)NCCc2ccccn2)ccc1Cl | 7.03
33 | O=C(N/N=C/c1cccn1-c1ccccc1)c1ccncc1 | 52.4
34 | Cn1cccc1/C=N/NC(=O)c1cccnc1 | 6.3
35 | Cc1ccc(/C=N/NC(=O)c2ccccn2)s1 | 59.8
36 | Cc1ccsc1/C=N/NC(=O)c1cccnc1 | -17.1
37 | Cc1ccc(/C=N/NC(=O)c2ccc(C(=O)N/N=C/c3ccc(C)s3)o2)s1 | -14.7
38 | Cc1ccc(-n2c(C)cc(/C=N/NC(=O)c3ccncc3)c2C)c(C)c1 | 73.9
39 | Cc1ccsc1/C=N/NC(=O)c1ccc([N+](=O)[O-])cc1 | -7.45
40 | Cc1cccc(C)c1-n1c(C)cc(/C=N/NC(=O)c2ccncc2)c1C | 78
41 | Nn1c(SCC(=O)NC2CCCCC2)nnc1-c1ccccc1F | 9.14
42 | COC(=O)Nc1ccc(S(=O)(=O)N2CCCC(C(=O)Nc3cccc4c3OCCO4)C2)cc1 (stereo not drawn) | 17.4
43 | Cc1ccc(C(=O)N/C(=C/c2ccc(Cl)cc2)C(=O)Nc2cccc(C(=O)O)c2)cc1 | 17
44 | Cc1cc(NC(=O)CCC(=O)N(CC(=O)NCC2CCCO2)c2ccc(C)c(C)c2)no1 (stereo not drawn) | -4.55
45 | COc1nc(NCCO)nc(Nc2ccc([N+](=O)[O-])cc2)n1 | -18
46 | CSc1ccc(CCNC(=O)C2CCCN(c3nn4c(=O)cc(C)nc4s3)C2)cc1 (stereo not drawn) | 5.95

Row | Compound | inhibition [%]
47 | CC1(C(O)(C#CCN2CCCCC2)c2ccccc2)CCCC1 (stereo not drawn) | 3.27
48 | Clc1ccc(Cl)c(-c2nc(-c3ccncc3)no2)c1 | -30.7
49 | CCc1ccc(OCC(=O)N2CCN(c3ccccc3F)CC2)cc1 | 52.6
50 | COC(=O)c1ccccc1NC(=O)COC(=O)c1cccnc1 | 2.43
51 | Cc1cccc(CN2CCSCC2)c1 | 21.4
52 | Cc1ccc(NC(=O)CNC(=O)c2ccc(C)s2)nc1 | -9.04
53 | Cc1ccc(/C=N/NC(=O)c2cccnc2)s1 | 75.2
54 | Cc1ccc(/C=N/NC(=O)c2ccc(-c3ccccc3)cc2)o1 | 4.22
55 | O=C(N/N=C\c1ccncc1)c1ccc(Br)s1 | 15.2
56 | Cc1ccc(/C=N/NC(=O)c2cccnc2)o1 | 7.34
57 | O=C(N/N=C/c1cc(Br)cc(Br)c1O)c1ccncc1 | 57.1
58 | O=C(N/N=C\c1cc(Br)cs1)c1ccncc1 | 71.3
59 | O=C(N/N=C/c1cc(Br)c(Br)o1)c1cccnc1 | 40.9
60 | O=C(N/N=C/c1ccc(Br)s1)c1cccs1 | 79.8
61 | COc1cc(NS(=O)(=O)c2ccc(NC(=S)NC(=O)c3ccc(F)cc3)cc2)nc(OC)n1 | 42.3
62 | CCn1c(CN2CCOCC2)nnc1SCC(=O)Nc1cccc(C)c1 | -3.97
63 | O=C(NCCC(=O)N1CCC2(CC1)NCCc1[nH]cnc12)c1ccc(Br)cc1 | 10.4
64 | Cn1ncc2c(Nc3ccc(Br)cc3)nc(Nc3ccc(Br)cc3)nc21 | 9.77
65 | O=C(N/N=C/c1cn(-c2ccccc2)nc1-c1cc2ccccc2o1)c1ccncc1 | 42.8
66 | O=C(N/N=C/c1cn(-c2ccccc2)nc1-c1cccs1)c1ccncc1 | 48.3
67 | COc1ccc(N=C2NC(=O)C(CC(=O)NCCc3ccc(OC)c(OC)c3)S2)cc1 (stereo not drawn) | 14.1
68 | CC(NC(=O)c1ccc2c(=O)n3c(nc2c1)CCC3)c1ccc(S(N)(=O)=O)cc1 (stereo not drawn) | -7.93
69 | Cc1ccc(S(=O)(=O)N2CCCN(C(=O)c3cc4ccccc4[nH]3)CC2)cc1 | 11.2

Row | Compound | inhibition [%]
70 | COc1cccc(NC(=O)NNS(=O)(=O)c2ccc(OC)cc2OC)c1 | -16.4
71 | CN1CCN(C(c2cccnc2)c2ccc3cccnc3c2O)CC1 (stereo not drawn) | 28.6
72 | Oc1c(C(c2ccccn2)N2CCCCC2)cc(Cl)c2cccnc12 (stereo not drawn) | 75.4
73 | CCCCOc1ccc(NC(=O)CSc2nnnn2C)cc1 | 18.5
74 | Cn1cccc1/C=C1\C(=O)NC(=O)N(Cc2ccccc2)C1=O | 73
75 | Cn1cccc1/C=C1/C(=O)NC(=O)N(Cc2ccc(F)cc2)C1=O | 74.5
76 | CC1CN(c2nc3ccccn3c(=O)c2C=O)CC(C)O1 (stereo not drawn) | 1.76
77 | CCn1nnc(NC(=O)c2ccc(Br)o2)n1 | -5.58
78 | CCn1nnc(NC(=O)c2ccc(-c3ccccc3[N+](=O)[O-])o2)n1 | 9.81
79 | CCn1nnc(NC(=O)Cc2ccc(Cl)cc2)n1 | 11.1
80 | CCCn1nnc(NC(=O)c2ccc(-c3cccc(Cl)c3)o2)n1 | 59.5
81 | CCCCc1ccc(-c2nc(-c3ccncc3)no2)cc1 | 22.1
82 | Cc1ccc(NC(=O)c2ccccc2)cc1 | 25.8
83 | CC1=C(C(=O)Nc2ccccc2)S(=O)(=O)CCO1 | 68.2
84 | CCOc1cc(C(=O)Nc2cc(=O)n(C)c(=O)n2C)cc(OCC)c1OCC | 1.17
85 | Cc1cc(Cl)ccc1C(=O)C1CCCN(C(=O)c2cc(C(C)C)no2)C1 (stereo not drawn) | 45.6
86 | CCc1ccccc1NC(=O)N1CCc2ccccc2C1 | -17.5
87 | CCCCNC(=O)N1CCc2[nH]c3ccccc3c2C1 | 5.76
88 | CCOC(=O)N1N=C(C)CC1(O)c1ccccc1 (stereo not drawn) | -14.8
89 | Cc1cn(C(=O)c2cccc(Br)c2)c(C)n1 | -0.97
90 | COC(=O)C1=NN(C(=O)c2ccc(Cl)cc2)C(O)(c2ccccc2)C1 (stereo not drawn) | 79.6
91 | COC(=O)C1=NN(C(=O)c2cccc(Br)c2)C(O)(c2ccc(Cl)cc2)C1 (stereo not drawn) | 75.6
92 | COC(=O)C1=NN(C(=O)c2ccccc2)C(O)(c2ccc([N+](=O)[O-])cc2)C1 (stereo not drawn) | 21.5

Row | Compound | inhibition [%]
93 | CCOC(=O)C1=NN(C(=O)c2ccccc2)C(O)(c2ccc(C)cc2)C1 (stereo not drawn) | 73.7
94 | OCCC1CN(Cc2nc3ccccc3s2)CCN1C1CCCC1 (stereo not drawn) | -3.44
95 | O=C(CSc1nnc2ccccn12)N1CCc2ccccc2C1 | -9.62
96 | Cc1ccccc1CN1C(=O)/C(=C\c2ccc(C(=O)NCCN3CCOCC3)cc2)Sc2ccccc21 | 34.3
97 | O=C(COC(=O)c1cccnc1Cl)Nc1cc(S(=O)(=O)N2CCOCC2)ccc1Cl | -5.03
98 | O=C(CC1CCCCC1)NCC1CCCO1 (stereo not drawn) | 69.3
99 | Cc1ccc(N(Cc2cc3ccc(C)cc3[nH]c2=O)S(=O)(=O)c2ccccc2)c(C)c1 | 3.45
100 | CCCCOC(=O)C1CCCC(C)N1 (stereo not drawn) | 0.64
101 | CCCCOC(=O)C1CCC[C@@H](C)N1 (stereo partly drawn) | -6.13
102 | Cc1ccc(NC(=O)COC(=O)CN2C(=O)C3CCCCC3C2=O)cc1S(=O)(=O)N1CCOCC1 (stereo not drawn) | 6.8
103 | O=C(N/N=C/c1cc([N+](=O)[O-])ccc1O)NC12CC3CC(CC(C3)C1)C2 | 54.2
104 | O=C1NCCCC1C(=O)N/N=C/c1cc([N+](=O)[O-])ccc1O (stereo not drawn) | 15.8
105 | O=C(N/N=C/c1cc([N+](=O)[O-])ccc1O)C1C2CCCCC21 (stereo not drawn) | 77.2
106 | CCNC(=O)C(=O)N/N=C/c1cc([N+](=O)[O-])ccc1O | 27.1
107 | CC1(C)Cc2nc3sc(C(N)=O)c(N)c3cc2CO1 | -3.96
108 | O=C(CCC1CCCC1)NCCCNC(=O)CCC1CCCC1 | 72.8
109 | Cc1nc([N+](=O)[O-])c(Sc2nc3ccccc3n2C)n1Cc1ccccc1 | 70.5
110 | C=C(C)C(=O)Nc1cccc(C2=NOC3(C2)C[C@H](C(N)=O)N(C(=O)CC#N)C3)c1 (stereo partly drawn) | -3.19
111 | CCCCCCCCCn1cc(C(C)=O)c(=O)[nH]c1=O | 71.1
112 | CCCCCCCCn1cc(C(C)=O)c(=O)[nH]c1=O | 79.8
113 | COc1ccc(-n2nc(C(=O)NCC(=O)O)c3ccccc3c2=O)cc1 | -2.99
